Compound activity: PubChem BioAssay, several laboratories
Rce1 inh: blocks yeast Ras-converting enzyme; Q03530; yeast membranes, quenched prenylated peptide cleavage fluorescence; calls only; actives 0.27% (n = 290,000); AID 2563;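 active means fall in fluorescence gain of 50% or more versus controls, with final raw signal at or below 3038400; inconclusive means same 50% fall but final raw signal above 3038400; inactive means fall in fluorescence gain under 50%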
Target sequence (Q03530 whole entry, looked up): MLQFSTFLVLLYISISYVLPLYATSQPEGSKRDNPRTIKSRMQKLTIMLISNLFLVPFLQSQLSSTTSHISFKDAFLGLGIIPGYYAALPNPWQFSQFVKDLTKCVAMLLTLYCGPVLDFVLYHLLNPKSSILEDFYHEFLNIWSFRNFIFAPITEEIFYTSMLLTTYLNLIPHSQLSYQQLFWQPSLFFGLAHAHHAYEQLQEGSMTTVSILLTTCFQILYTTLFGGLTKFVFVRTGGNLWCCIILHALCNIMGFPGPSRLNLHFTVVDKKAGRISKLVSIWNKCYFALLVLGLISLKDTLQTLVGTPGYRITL
HDAC3 inh: blocks human histone deacetylase 3; inhibition, % at 8.3 µM; recombinant HDAC3, fluorogenic peptide/trypsin coupled, fluorescence; actives 0.15% (n = 320,000); AID 2718; in the data active means inhibition above about 26%, passing the limit was not always enough; inconclusive means no clear call, values can overlap the other calls
GRK2 aptamer HTS: inhibitors of human GRK2 displacing RNA aptamer. P25098. bead flow cytometry, FAM-aptamer displacement from GRK2. inhibition of aptamer binding, % at 10 µM. actives 0.59% (n = 330,000);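 active means inhibition of aptamer binding above 40%, roughly 3 SD of noise, on plates passing a quality check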;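 further: median bead fluorescence of bound FAM aptamer so fluorescent compounds give negative values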
Rtt109 Vps75: C. albicans Rtt109 histone acetyltransferase inhibition. purified Rtt109/Vps75, ThioGlo CoA-SH fluorescence, 4 h. inhibition, % at 34.9 µM. actives 0.16% (n = 330,000);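 active means inhibition of at least 50% in every replicate; inconclusive means best replicate reaches 50% inhibition but some replicates fall short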
Efflux pump mplx: blocks antifungal efflux pumps in multiplex yeast assay. S. cerevisiae Candida pump triplex, Nile Red efflux. inhibition, % at 10 µM. actives 0.44% (n = 330,000);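 active means plate passing quality check with inhibition over a set limit, or well fluorescence over plate mean plus 4 SD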;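 further: Nile Red retained in pooled yeast measured as flow cytometry median fluorescence; higher means more Nile Red kept so more efflux inhibition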
ALR H2O2 inh: human ALR oxidase inhibition via reduced H2O2; AID 485317; actives 3.8% (n = 290,000); inhibition, % (no concentration beside the values); purified ALR, DTT oxidation, H2O2 HRP-luminol luminescence;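 active means mean replicate inhibition above about 79%, with every replicate also reaching it, limit read from the data; inconclusive means only one of the two criteria met; inactive means mean below limit and not every replicate reaching it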
Target sequence (P55789 whole entry, looked up): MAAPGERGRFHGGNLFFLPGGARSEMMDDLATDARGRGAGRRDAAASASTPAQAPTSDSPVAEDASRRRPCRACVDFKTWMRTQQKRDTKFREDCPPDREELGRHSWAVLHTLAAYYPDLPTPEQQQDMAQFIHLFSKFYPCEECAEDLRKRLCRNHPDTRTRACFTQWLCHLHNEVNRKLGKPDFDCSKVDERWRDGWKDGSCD
Yeast cmpd fluor: compound fluorescence in yeast efflux pump counter-screen. shares compounds with Efflux pump mplx. S. cerevisiae AD/pABC3, flow cytometry. fluorescence ratio to DMSO, % at 10 µM. actives 4% (n = 1,700);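 active means fluorescence ratio to DMSO above its plate's cutoff, the plate mean ratio plus 5 SD, cut at about 210% in these data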;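 further: unstained yeast with no Nile Red so the signal is compound autofluorescence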
Mdr1 pump inh: blocks the Candida albicans Mdr1 efflux pump in yeast; shares compounds with Efflux pump mplx; S. cerevisiae AD/CaMDR1, Nile Red efflux, flow cytometry; inhibition, % at 10 µM; actives 1% (n = 1,700); in the data active means inhibition above about 26%;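 further: higher means more Nile Red retained so more efflux inhibition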
CaCdr2 efflux inh: inhibitors of Candida albicans Cdr2 efflux pump | Nile Red retention ratio vs DMSO, % at 10 µM | shares compounds with Efflux pump mplx | S. cerevisiae AD/CaCDR2, Nile Red retention, flow cytometry | actives 4% (n = 1,700); in the data active means Nile Red retention ratio vs DMSO above about 190%;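 further: higher ratio means more blocking of Cdr2 efflux of the dye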
Cdr1 pump inh: blocks the Candida albicans Cdr1 efflux pump in yeast | shares compounds with Efflux pump mplx | S. cerevisiae AD/CaCDR1, Nile Red efflux, flow cytometry | inhibition, % at 10 µM | actives 1% (n = 1,700);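 active means inhibition above the screen-wide mean plus twice its standard deviation, cut at about 32% in these data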
Large screens that a line does not name were inactive (follow-up assays come after a bar, where shown); ! = repeats disagree. In the library only some 4.5% were active in any assay of this set; here they are far more common.

Cn1c2ccsc2c2ncn(Cc3ccccc3F)c(=O)c21	none (no result: Rce1 inh)
CN1C(=O)/C(=C/c2ccc(C(F)(F)F)cc2)Sc2ccc(C(=O)N3CCN(c4ccccn4)CC3)cc21	Efflux pump mplx 0.7 | Yeast cmpd fluor inactive | Mdr1 pump inh inactive | CaCdr2 efflux inh inactive | Cdr1 pump inh inactive
c1cnc(Sc2ccc3nnnn3n2)nc1	none
COc1ccc(/C=C/C(=O)Nc2cc(=O)n(C)c(=O)n2C)cc1	Efflux pump mplx 15.2 (no result: GRK2 aptamer HTS) | Yeast cmpd fluor inactive | Mdr1 pump inh inactive | CaCdr2 efflux inh inactive | Cdr1 pump inh inactive
N#Cc1c(-c2ccco2)nc(SCc2ccc(F)cc2)[nH]c1=O	none
COC(=O)c1ccccc1NC(=O)CSc1nc2cccnc2n1C	none
CC12CN(C(=O)c3ccccc3Br)CC(C)(CN(C(=O)c3ccccc3Br)C1)C2=O	none
CSc1ccccc1NC(=O)c1cc(-c2ccc3c(c2)OCO3)on1	Efflux pump mplx 1.6 (no result: ALR H2O2 inh) | Yeast cmpd fluor inactive | Mdr1 pump inh inactive | CaCdr2 efflux inh inactive | Cdr1 pump inh inactive
Cc1ccccc1-n1nc(C(=O)c2cccs2)cc(-c2nc3ccccc3[nH]2)c1=N	Efflux pump mplx 0.3 (no result: Rce1 inh, ALR H2O2 inh) | Yeast cmpd fluor inactive | Mdr1 pump inh inactive | CaCdr2 efflux inh inactive | Cdr1 pump inh inactive
CC(=O)N/C(=C\c1ccccc1)C(=O)OCc1ccccc1	Efflux pump mplx 1.5 | Yeast cmpd fluor inactive | Mdr1 pump inh inactive | CaCdr2 efflux inh inactive | Cdr1 pump inh inactive
NC1=NC[C@H](Cc2ccccc2)N1CCCCC1CCCCC1	Rtt109 Vps75 inconclusive, Efflux pump mplx 1.1 | Yeast cmpd fluor inactive | Mdr1 pump inh inactive | CaCdr2 efflux inh inactive | Cdr1 pump inh inactive
CCOc1ccc(N=c2scc(-c3ccccc3)n2CCO)cc1	none
COc1cc(C2C(C#N)=C(N)Oc3c2ccc2ccccc32)ccc1OCC(=O)Nc1cccc(C)c1 (centres undefined)	none
COc1ccccc1CN1CC(C(=O)NCc2nccn2C)CCC1=O (centres undefined)	none
O=C(Cc1cc(=O)[nH][nH]1)N/N=C/c1cccc(Cl)c1Cl	Efflux pump mplx 18.9! | Yeast cmpd fluor inactive | Mdr1 pump inh inactive | CaCdr2 efflux inh inactive | Cdr1 pump inh inactive
CC(C)(C)c1nc(CN2CCOCC2)cc(CN2CCOCC2)c1O	HDAC3 inh inconclusive
Cn1c(-c2ccccc2)cnc1SCC(=O)N1CCCc2ccccc21	Efflux pump mplx 15 | Yeast cmpd fluor inactive | Mdr1 pump inh inactive | CaCdr2 efflux inh inactive | Cdr1 pump inh inactive
CC(=O)c1cccc(NC(=O)CSc2ccc(-c3ccco3)nn2)c1	none
Clc1ccc(Cn2nc(-c3ccccc3)nc2-c2ccccc2)cc1	Efflux pump mplx 20.2 | Yeast cmpd fluor inactive | Mdr1 pump inh inactive | CaCdr2 efflux inh inactive | Cdr1 pump inh inactive
COc1cccc(NC(=O)C(=O)N/N=C/c2cc(C)n(-c3ccc(Cl)c(Cl)c3)c2C)c1	Efflux pump mplx 0.7 | Yeast cmpd fluor inactive | Mdr1 pump inh inactive | CaCdr2 efflux inh inactive | Cdr1 pump inh inactive
COc1cc(NC(=O)CCNS(=O)(=O)c2ccc3c(c2)CCC(=O)N3)cc(OC)c1	Efflux pump mplx 12.6 | Yeast cmpd fluor inactive | Mdr1 pump inh inactive | CaCdr2 efflux inh inactive | Cdr1 pump inh inactive
COc1ccc([C@@H]2Sc3ccccc3N(CCN(C)C)C(=O)[C@@H]2OC(C)=O)cc1	none | Yeast cmpd fluor inactive | Mdr1 pump inh inactive | CaCdr2 efflux inh inactive | Cdr1 pump inh inactive
CN1C[C@@H]2[C@@H]3C(=O)N(C)C(=O)[C@@H]3[C@](C)(C1=O)N2C(=O)c1ccc(C(F)(F)F)cc1	none (no result: Rce1 inh, HDAC3 inh, GRK2 aptamer HTS, Efflux pump mplx, ALR H2O2 inh)
O=C(O)/C=C\C(=O)Nc1ccccc1C#Cc1ccccc1	ALR H2O2 inh inconclusive
Cn1c(CNC(=O)CCNC(=O)c2ccccc2)cc(=O)n(C)c1=O	none
Cc1nc2sc3c(c2c2nnc(SCC(=O)NCc4ccco4)n12)CCCC3	Efflux pump mplx 0.8 | Yeast cmpd fluor inactive | Mdr1 pump inh inactive | CaCdr2 efflux inh inactive | Cdr1 pump inh inactive
CCCCC(CC)Cn1c(O)c(/C=C2\C=NN=C2c2ccccc2)sc1=S (centres undefined)	Efflux pump mplx 8.3 | Yeast cmpd fluor inactive | Mdr1 pump inh inactive | CaCdr2 efflux inh inactive | Cdr1 pump inh inactive
CCCOc1ccc(C2=CSC3=NCCN23)cc1[N+](=O)[O-]	none
Cc1cnc(C(=O)OCC(=O)Nc2cc(-c3ccccc3)nn2-c2ccccc2)cn1	none
O=C(Cn1cnc([N+](=O)[O-])n1)c1ccccc1	none
Cc1cc(C)n(Cc2cccc(C(=O)N/N=C/c3cccnc3)c2)n1	none (no result: HDAC3 inh, GRK2 aptamer HTS, Efflux pump mplx, ALR H2O2 inh)
CC1CCc2c(C(=O)Nc3ccc(OC(F)(F)F)cc3)csc2C1 (centres undefined)	Efflux pump mplx 19 | Yeast cmpd fluor inactive | Mdr1 pump inh inactive | CaCdr2 efflux inh inactive | Cdr1 pump inh inactive
COc1ccc(-c2cc(=O)oc3cc(OC(C)C(=O)O)ccc23)cc1 (centres undefined)	none
CCc1c(C)nc2c(OC)cccc2c1SCCC(=O)O	Efflux pump mplx 10.2 | Yeast cmpd fluor inactive | Mdr1 pump inh inactive | CaCdr2 efflux inh inactive | Cdr1 pump inh inactive
COc1ccccc1N1CCN(S(=O)(=O)/C=C/c2ccccc2)CC1	none
COC(=O)c1nn(-c2ccc(OC)cc2)c(=O)cc1Sc1ccc(C)cc1	none
CCC(=O)N(Cc1ccc(C)cc1)Cc1cc2cc3c(cc2[nH]c1=O)OCO3	Efflux pump mplx 11 | Yeast cmpd fluor inactive | Mdr1 pump inh inactive | CaCdr2 efflux inh inactive | Cdr1 pump inh inactive
CCOC(=O)C(NC(=O)CC)(Nc1ccccc1)C(F)(F)F (centres undefined)	Efflux pump mplx 5.5 | Yeast cmpd fluor inactive | Mdr1 pump inh inactive | CaCdr2 efflux inh inactive | Cdr1 pump inh inactive
O=C(CSc1c2c(nc3cc(Cl)ccc13)CCCC2)NCc1ccco1	none (no result: ALR H2O2 inh)
O=C(CN(c1ccc(Cl)c(C(F)(F)F)c1)S(=O)(=O)c1ccccc1)N1CCOCC1	Efflux pump mplx 0.7 | Yeast cmpd fluor inactive | Mdr1 pump inh inactive | CaCdr2 efflux inh inactive | Cdr1 pump inh inactive
